Experiment in all cases: NCI-60 one-dose screen, 48 h (100 = growth as untreated, 0 = no growth, -100 = all killed)
What all share (conditions): 10 µM unless noted

Assay [1] deals with HCT-15 colon.
Assay [2] concerns HT29 colon.
The test system of assay [3] is SNB-19 CNS.
The subject of assay [4] is U251 CNS.
Assay [5] has as its system PC-3 prostate.
The subject of assay [6] is SK-MEL-5 melanoma.
In assay [7] the test system is UACC-62 melanoma.
Assay [8] has as its system LOX IMVI melanoma.
In assay [9] the test system is SK-MEL-28 melanoma.

This is part of a sample that, as a whole, favours compounds with a hit. Of some 83,000 tested, about 20% had one in any assay.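 Results are percent growth after 48 hours of single-concentration exposure. 100 means growth as in untreated cells, lower positive values show inhibition; negative values down to -100 show cell death.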 Unmarked numbers belong to inactive results. The source made the active and inactive calls. The calls were made as follows: active = growth percent below 10; inactive = the rest.

On to `C=C1C(=O)O[C@H]2[C@H]1CC/C(Cn1cc(CNC(=O)c3cc4ccccc4[nH]3)nn1)=C\CC[C@@]1(C)O[C@@H]21`, for which the growth in assay [1] was 79.8%; in [2], 11.4%; in [3], 81.5%; in assay [4] it was 67.6%; in assay [5], 70.2%; in assay [6], 64.4%. Also, the figures for the growth in assay [7], in assay [8] and in [9] were 49.8%, -23.6% (active) and 54.4%, respectively.
On to `COc1ccc(S(=O)(=O)NCCCNc2nccc(-c3c(-c4cccc([N+](=O)[O-])c4)nc4sccn34)n2)cc1`, for which the growth was 30.9% in [1]; 31.1% in [2]; 74.6% in assay [3]; 71.8% in [4]; 23.9% in assay [5]; -20.5% (active) in assay [6]. Further, the values for the growth in [7], in assay [8] and in [9] were 10.1%, 30.1% and 61.4%, respectively.
On to `Cc1ccc(-c2csc(NC(=O)CCCCl)n2)cc1`, for which the growth in [1] was 95.1%; in [2], 93.9%; in [3], 86.5%; in assay [4], 95.4%; in assay [5], 95.4%; in assay [6] it was 93.9%. For the same compound, the growth in assay [7] was 88.6%; in [8] it was 98.3%; in [9], 107%.
Regarding `CC(NNC(C)c1ccccc1)c1ccccc1` (configuration not stated), the growth in [1] was 105%; in [2], 95.2%; in assay [3], 100%; in assay [4] it was 106%; in [5], 94%; in assay [6], 101%. In addition, the growth is 110% in assay [7], 101% in assay [8] and 118% in [9].
With `CCCCCCCCCCCCNC(=O)[C@H]1CSC(c2cc(Br)cs2)N1` (some centres not stated), the growth in assay [1] is 3.37% (active); in assay [2], 0.836% (active); in assay [3] it was 74.5%; in assay [4] it was -52.6% (active); in assay [5], -35% (active); in assay [6] it was 53.4%. Also, the results for the growth in assay [7], in assay [8] and in [9] were -84.5% (active), -86.4% (active) and -82% (active), respectively.
As to `Cc1cc(N/N=C/c2nc(-c3ccc(Br)cc3)oc2C)c2cc(Br)ccc2n1`, the growth in assay [1] was 6.22% (active); in assay [2], -16.1% (active); in assay [3] it was 41.7%; in assay [4], -9.51% (active); in assay [5], 77.2%; in assay [6] it was 92.9%. Also, the growth was 73.9% in assay [7], -37.6% (active) in [8] and 24.7% in assay [9].
As for `CN(C)c1oc(C2OC2c2ccccc2)nc1C#N` (configuration not stated), the growth in assay [1] was 106%; in assay [2], 92.9%; in assay [3] it was 83.2%; in [4], 94%; in assay [5], 101%; in assay [6], 102%. For the same compound, the results for the growth in assay [7], in assay [8] and in assay [9] were 76.1%, 99.3% and 87.8%, respectively.
`COc1cc(-c2nn(C(=O)NS(=O)(=O)c3ccccc3)cc2-c2ccncc2)ccc1Cl`: the growth was 97.9% in [1]; 53.9% in [2]; 95.3% in assay [3]; 81.6% in assay [4]; 78.2% in [5]; 95.6% in assay [6]. The growth is 66.7% in assay [7], 71.5% in assay [8] and 91.8% in [9].
Regarding `CCOC(=O)c1ccc(NC(=O)N2CC(C)OC(C)C2)cc1` (configuration not stated), the growth in assay [1] is 96.2%; in assay [2], 101%; in assay [3] it was 93.2%; in assay [4], 97.4%; in [5], 103%; in assay [6], 99.7%. In addition, the growth in assay [7] was 87.6%; in assay [8], 96%; in assay [9], 98.5%.
As to `NC1=C(/C(N)=N/O)C(c2ccccc2)c2ccc3ccccc3c2O1` (configuration not stated), the growth was 5.04% (active) in assay [1]; 6.2% (active) in assay [2]; 24.8% in assay [3]; 19.6% in [4]; 20.4% in assay [5]; -44.5% (active) in assay [6]. The growth was 19.8% in [7], 22.7% in [8] and 49.8% in assay [9].
Consider `COc1ccc(-c2ccc(C)n2-c2ccc(-c3nc4cc(Cl)ccc4s3)cc2)cc1`, for which the growth was 105% in [1]; 100% in [2]; 103% in assay [3]; 98.2% in [4]; 113% in assay [5]; 97.9% in assay [6]. Also, the growth in assay [7] is 85.2%; in assay [8] it was 95.8%; in [9], 125%.
`Cc1ccc(S(=O)(=O)n2cc(C(=O)C(=O)Nc3ccncc3)c3ccccc32)cc1`: the growth in assay [1] is 24.9%; in assay [2], 6.07% (active); in assay [3], 45.7%; in [4], 33.7%; in assay [5] it was 55.1%; in assay [6], 11.2%. Besides, the growth in assay [7] is 32.4%; in assay [8], 45.2%; in [9], 52%.
`C=CCn1cc(-c2nc3ccccc3s2)c2cc(-c3ccc4c5c(cccc35)C(=O)N(CCN3CCNCC3)C4=O)ccc21`: the growth was 16.1% in assay [1]; 11% in [2]; 90% in assay [3]; 95.2% in assay [4]; 65.2% in [5]; 99.1% in [6]. Moreover, the growth in assay [7] is 93.6%; in assay [8] it was 77.6%; in assay [9] it was 107%.

For the origin of these results see PubChem BioAssay (NCI).
